Source: PubChem
The full list was thinned out, with hits kept by preference.
TDP1 cell CPT = DT40-hTDP1 cell growth loss with CPT. chicken DT40 Tdp1-/-;hTDP1 cells + 20 nM CPT, ATP luminescence, 48 h. Potency, µM (doses to about 46.2 µM), inactives show at the top dose activity change, negative = growth inhibition, most hits filed as inhibitors. 420,000 tested, 12% active. AID 686979; also: potency is read from the fitted curve at half-maximal effect; nearly all actives have a fitted effect of over 55% in size
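Chicken DT40 Tdp1-/- cells complemented with human TDP1, 400 cells/well, exposed to compounds plus 20 nM camptothecin for at least 48 h at 37 C; viability read as ATP content by CellTiter-Glo luminescence.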
12-LOX inh = blocks human arachidonate 12S-lipoxygenase; P18054; 580,000 tested, 1.1% active; purified 12hLO, xylenol orange hydroperoxide absorbance; Potency, µM (series often up to 108 µM), without a hit: at the highest dose activity change, negative = inhibition, most hits filed as inhibitors; AID 1671190; also: potency is read from the fitted curve at half-maximal effect
Target sequence (P18054 whole entry, looked up): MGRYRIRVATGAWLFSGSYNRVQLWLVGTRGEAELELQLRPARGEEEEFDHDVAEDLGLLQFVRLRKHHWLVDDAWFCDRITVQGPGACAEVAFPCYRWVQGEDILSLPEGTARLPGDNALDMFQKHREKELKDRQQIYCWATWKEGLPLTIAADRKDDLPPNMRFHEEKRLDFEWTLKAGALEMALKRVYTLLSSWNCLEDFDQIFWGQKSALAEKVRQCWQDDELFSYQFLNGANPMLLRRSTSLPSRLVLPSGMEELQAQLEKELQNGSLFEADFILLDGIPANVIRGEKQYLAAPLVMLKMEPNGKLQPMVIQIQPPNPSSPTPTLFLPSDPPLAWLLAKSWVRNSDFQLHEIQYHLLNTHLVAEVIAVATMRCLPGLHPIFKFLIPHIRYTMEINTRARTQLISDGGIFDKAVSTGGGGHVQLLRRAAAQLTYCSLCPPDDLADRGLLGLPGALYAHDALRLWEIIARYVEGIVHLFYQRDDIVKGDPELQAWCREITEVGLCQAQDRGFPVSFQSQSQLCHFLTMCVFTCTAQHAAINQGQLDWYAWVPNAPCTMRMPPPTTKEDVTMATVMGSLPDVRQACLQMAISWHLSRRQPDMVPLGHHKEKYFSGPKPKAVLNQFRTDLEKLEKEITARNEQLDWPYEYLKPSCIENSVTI
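Hydroperoxide product was detected by ferrous iron/xylenol orange as the 573 to 405 nm absorbance ratio. Arachidonic acid at 40 uM (final) was turned over for 30 min at room temperature by 150 nM human 12hLO, pH 7.0 Hepes buffer, after 15 min compound preincubation.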
HT1080-NT tox = kills 2HG-producing HT-1080-NT fibrosarcoma cells; HT-1080-NT fibrosarcoma viability, CellTiter-Glo ATP luminescence, 48 h; Potency, µM (top dose mostly 46.1 µM), for inactives: at the highest dose activity, negative = less viability, usual class: cytotoxic; 360,000 tested, 1.6% active; AID 686970;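 also: NT is the 2HG producing partner of a matched IDH1 knockdown line; potency is read from the fitted curve at half-maximal effect; 0% = DMSO-treated cells and -100% = media-only wells without cells; nearly all actives have a fitted effect of over 55% in size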
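HT-1080-NT; 750 cells/well; 5% FBS RPMI; 48 h compound, 37 degrees C; CellTiter-Glo luminescence; curve fitting and curve-class assignment.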
IL-1B inflam inh = blocks inflammasome-driven IL-1 beta release; THP-1 LPS/ATP IL-1B secretion, AlphaLISA, 16 h; stronger effect = lower value; activity change, % at 57.5 µM; 360,000 tested, 4.7% active; in the data active = activity change below about -50%; inconclusive = mostly about -30% to -49%
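THP-1 cells pretreated 1 hr with compounds (up to 57.5 uM final), then stimulated with LPS (250 ng/mL final) plus ATP (1.25 mM final); secreted IL-1B measured by AlphaLISA after 16 hr, decreased signal indicating inhibition.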
DT40 TDP1 no CPT = qHTS for Inhibitors of human tyrosyl-DNA phosphodiesterase 1 (TDP1): qHTS in cells in absence of CPT; DT40 Tdp1-/- hTDP1 cells, no CPT, ATP luminescence, 48 h; Potency, µM (highest dose often 46.2 µM), for inactives: at the top dose activity change, negative = growth inhibition, usual class: inhibitors; 420,000 tested, 15% active; also: potency is read from the fitted curve at half-maximal effect; nearly all actives have a fitted effect of over 55% in size
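Cells were dispensed at 400 per well, compounds added by pin tool, plates incubated ≥48 hr at 37 °C, then CellTiter-Glo added for 30 min at room temperature before luminescence reading. Line: DT40 Tdp1-/- complemented with hTDP1; camptothecin omitted.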
HT1080 IDH1KD tx = kills HT-1080 cells with IDH1 knockdown; HT-1080 IDH1 knockdown viability, ATP luminescence, 48 h; Potency, µM (doses to about 46.1 µM), for inactives: top-dose activity, negative = toxicity, usual class: cytotoxic; 360,000 tested, 2% active; AID 686971;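 also: potency is read from the fitted curve at half-maximal effect; 0% = DMSO wells and -100% = cell-free medium wells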
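Using the IDH1-knockdown HT-1080 line run in the same batch and compound series as the NT line, viability after 48 h at 37 °C was determined by CellTiter-Glo luminescence and expressed as % activity.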
The depositor's hits bear a star; ? = inconclusive; . = no result shown; [ ] = remark or other dose. Unless noted, calls follow the shape of the dose curve; as a rule, active = well fitted curve in the direction sought with a large enough effect; inconclusive = small, poorly fitted or top-dose-only effect, or another doubt; inactive = no such curve, though single readings can be large; an effect the other way counts as inactive or inconclusive. Unless noted, % is scaled to controls: 0 for no effect and ±100 for the full control effect.

SMILES | TDP1 cell CPT | 12-LOX inh | HT1080-NT tox | IL-1B inflam inh | DT40 TDP1 no CPT | HT1080 IDH1KD tx
COc1cccc2sc3ccc(C#Cc4ccc(N)cc4)cc3c(=O)c12 | 16.4µM* | 5.6% | -15.1% | -24.9 | ? | -15.2%
CN(CC(=O)Nc1ccc(F)cc1)C(=O)COC(=O)CCN1C(=O)C2CC=CCC2C1=O (stereo not drawn) | -7.6% | -5.7% | 1.3% | 2.1 | 1.2% | 8.0%
CN(CC(=O)Nc1c(Cl)cccc1Cl)Cc1ncc(-c2ccc(F)cc2)o1 | . | 14.2% | . | . | . | .
CCc1ccccc1NC(=O)CN(c1ccccc1)S(=O)(=O)c1ccsc1C(=O)OC | 16.4µM* | -25.0% | . | . | 18.4µM* | .
CCOc1ccc(C(=O)NC(Cc2ccccc2)C(=O)OC)cc1 (stereo not drawn) | -22.4% | ? | 5.3% | 13.0 | 4.6% | 13.5%
Cn1c(Cl)c(C(=O)Nc2ccc(Cl)cc2)c2ccccc21 | ? | 0.0% | -3.9% | 55.8 | 16.4µM* | -22.5%
Cc1nc2c(-c3ccc(F)cc3)c(C)nn2c(C)c1CCC(=O)Nc1ccccc1 | ? | -6.7% | -16.3% | -12.3 | ? | 0.2%
Nc1c(C(=O)NC2CC2)sc2nc3c(c(-c4ccco4)c12)CC/C3=C/c1ccco1 | 18.4µM* | . | -6.3% | -74.7* | 16.4µM* | -11.6%
CCCCC[C@H](O)C=C[C@H]1[C@H](O)CC(=O)[C@H]1CCCCCCC(=O)O | ? | 64.4% | . | . | ? | .
CC(C)Cn1c(-c2ccccc2F)n[nH]c1=S | 11.9% | 25.1µM* | 9.7% | 17.2 | -7.4% | 6.0%
Cc1[nH]c2ccccc2c1/C=N/Nc1nc2ccccc2[nH]1 | ? | ? | 18.4µM* | -105.4* | ? | 18.4µM*
O=c1[nH]c(N/N=C/c2cc3c(cc2[N+](=O)[O-])OCO3)nc2ccccc12 | -25.0% | -0.4% | 0.0% | 29.0 | -16.8% | -3.1%
COc1ccc(/C=N/n2c(N)c(S(=O)(=O)c3cccs3)c3nc4ccccc4nc32)cc1OC | ? | -11.7% | -7.6% | ? | -19.7% | -7.9%
Cc1ccc(-n2c3c(cc(C#N)c2=O)C(=O)CC(c2ccccc2)C3)c(C)c1 (stereo not drawn) | . | -4.0% | . | . | . | .
COc1cc(NC(=S)NC(=O)c2ccc(C(C)(C)C)cc2)ccc1NC(=O)c1cccs1 | ? | 6.31µM* | ? | -2.1 | 18.4µM* | ?
COc1cc(/C=C/C(=O)OCC(=O)Nc2ccc(Cl)cn2)ccc1O | -28.8% | 163.9% | 2.4% | 0.0 | -22.3% | -9.1%
N#C/C(=C(/O)CN1CCN(c2ccccc2F)CC1)c1nc(-c2ccc(Cl)cc2)cs1 | 20.6µM* | -15.6%[57.4 µM] | 0.0% | -11.4 | ? | 0.0%
COc1cc(-c2cc(C(=O)Nc3cccc(C(C)=O)c3)c3ccccc3n2)cc(OC)c1OC | 6.51µM* | 14.7% | -24.6% | -19.3 | ? | ?
COc1cccc(C(=O)N(Cc2ccccc2)Cc2cc3cc4c(cc3[nH]c2=O)OCCO4)c1 | 13µM* | 6.3% | ? | -11.0 | 20.6µM* | ?
COC(=O)c1sc2nc(-c3ccccc3)nc(N3CCN(C)CC3)c2c1C | ? | -26.7% | -15.6% | -15.0 | 25.9µM* | -18.2%
CCOC(=O)c1c(NC(=O)CN2CCCCC2)sc2c1CCN(C(=O)OCC)C2 | ? | 18.0% | ? | -85.7* | ? | ?
COc1ccc(CNC(=O)Cc2csc(NC(=O)Nc3ccccc3OC)n2)cc1 | ? | 0.4% | -2.9% | ? | 14.6µM* | -15.4%
Cc1ccc(CNC(=O)C2(C)CCN2C(=O)Cc2ccc(C(C)(C)C)cc2)cc1 (stereo not drawn) | 16.4µM* | ? | ? | -13.8 | 18.4µM* | ?
CC1(C)C2CCC1(CS(=O)(=O)NCc1ccc(S(N)(=O)=O)cc1)C(=O)C2 (stereo not drawn) | 1.5% | -8.5% | 8.0% | 29.6 | 0.5% | 10.1%
C=C(NNC(C)=O)c1ccc(O)cc1 | -4.9% | . | . | . | 6.6% | .
OC(CN1CCOCC1)CN(c1ccccc1)c1ccccc1 (stereo not drawn) | ? | ? | 3.8% | 18.4 | 11.6µM* | 1.6%
COCCCNC(=O)c1oc2ccc(S(=O)(=O)N(C)C3CCCCC3)cc2c1C | ? | 0.0% | 3.2% | -7.8 | ? | -10.1%
